This note sets out measurements from PubChem BioAssay (Tox21).

Records with an inconclusive call do not appear. Activity calls are given as the source filed them. Unless noted, calls follow the shape of the full dose curve.

Assay [1] can be described thus: Nuclear factor erythroid 2-related factor 2/antioxidant responsive element (Nrf2/ARE) small molecule agonists: luciferase reporter gene qHTS assay in human keratinocytes (AID 1919969). Also: nearly all actives have a fitted effect of over 35% in size. Also: potency is read from the fitted curve at half-maximal effect.
Assay [2] deals with Gonadotropin-releasing hormone receptor (Homo sapiens) (UniProt P30968). The assay can be described thus: Human gonadotropin-releasing hormone receptor (GnRHR) small molecule agonists, calcium flux assay in GnRHR-HEK293 cells (AID 1920063). Also: nearly all actives have a fitted effect of over 35% in size. The procedure, abridged: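 Fluorescence kinetics (480 nm excitation, 540 nm emission; 3 min, 1 s steps) report calcium mobilisation in human GnRHR-HEK293 cells in agonist mode. Dye incubation: 1 h, 37 C.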
Sequence of Gonadotropin-releasing hormone receptor (Homo sapiens) (P30968 whole entry, looked up): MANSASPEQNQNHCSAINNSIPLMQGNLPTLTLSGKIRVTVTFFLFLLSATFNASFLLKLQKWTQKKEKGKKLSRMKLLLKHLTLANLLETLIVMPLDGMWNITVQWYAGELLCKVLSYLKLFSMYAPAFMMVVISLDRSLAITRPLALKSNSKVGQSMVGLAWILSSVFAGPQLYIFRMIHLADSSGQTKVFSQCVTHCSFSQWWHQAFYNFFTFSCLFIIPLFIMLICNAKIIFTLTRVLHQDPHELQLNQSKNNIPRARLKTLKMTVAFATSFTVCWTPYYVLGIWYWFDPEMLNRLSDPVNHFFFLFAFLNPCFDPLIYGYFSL
On the technique in general: A change in cytosolic calcium serves as a functional read-out for many receptors and channels.

Assay [3] has as its target KiSS-1 receptor (Homo sapiens) (UniProt Q969F8). The assay can be described thus: Human kisspeptin (KISS1R) small molecule agonists, calcium flux assay in KISS1R-HEK293 cells (AID 1920064; active = well fitted activation curve with a large enough effect in the repeat runs). In a few lines:
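Measures KISS1R agonism through calcium-sensitive dye fluorescence in stably transfected HEK293 cells, read for 3 min after pin-tool compound delivery; 15-point titrations in triplicate.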

Assay [4] is described as follows: G protein-coupled receptor (GPCR) small molecule agonists, calcium flux assay: HEK293 wild type cell line counter screen (AID 1920065). The procedure, abridged: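 Readout: fluorescence at 480 nm excitation/540 nm emission, sampled at 1 s intervals for 3 min. Cells had been cultured 18 h, then dye-loaded 1 h at 37 C before compound or ATP addition.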
The nature of assay [5]: p53 small molecule agonists, cell-based qHTS assay with human liver microsomes (AID 1963577).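 Also: p53 response element beta-lactamase reporter cells with liver microsomes plus NADPH.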 The procedure, abridged: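 Metabolically competent format: test substances, human liver microsomes and NADPH (both 0.5 mg/mL final) incubated with p53RE-bla cells 16 h at 37 C. Beta-lactamase reporter signal then quantified by fluorescence.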
(In general: In qHTS, concentration-response curves come from the screen itself.)

Assay [6] in a line: p53 small molecule agonists, cell-based qHTS assay: qHTS cell viability counter screen (AID 1963581). Also: nearly all actives have a fitted effect of over 45% in size. Also: potency is read from the fitted curve at half-maximal effect. In a few lines: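 In the same plates used for the p53 bla reporter, HCT-116 cells given compounds for 16 h at 37 C received CellTiter-Glo; luminescence was recorded 30 min later at room temperature.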
For assay [7], the target named is 5-hydroxytryptamine receptor 2A (Homo sapiens) (UniProt P28223). The assay can be described thus: 5-hydroxytryptamine receptor 2A (HTR2A) small molecule antagonists, cell-based qHTS assay (AID 1963586). Also: nearly all actives have a fitted effect of over 45% in size. Also: potency is read from the fitted curve at half-maximal effect. The procedure, abridged: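 Antagonist-mode intracellular calcium assay: DOI (4 nM) added after 5 min compound pre-incubation at room temperature to dye-loaded HTR2A-CHO cells. Fluorescence followed for 3 min, sampled every second.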
Sequence of 5-hydroxytryptamine receptor 2A (Homo sapiens) (P28223 whole entry, looked up): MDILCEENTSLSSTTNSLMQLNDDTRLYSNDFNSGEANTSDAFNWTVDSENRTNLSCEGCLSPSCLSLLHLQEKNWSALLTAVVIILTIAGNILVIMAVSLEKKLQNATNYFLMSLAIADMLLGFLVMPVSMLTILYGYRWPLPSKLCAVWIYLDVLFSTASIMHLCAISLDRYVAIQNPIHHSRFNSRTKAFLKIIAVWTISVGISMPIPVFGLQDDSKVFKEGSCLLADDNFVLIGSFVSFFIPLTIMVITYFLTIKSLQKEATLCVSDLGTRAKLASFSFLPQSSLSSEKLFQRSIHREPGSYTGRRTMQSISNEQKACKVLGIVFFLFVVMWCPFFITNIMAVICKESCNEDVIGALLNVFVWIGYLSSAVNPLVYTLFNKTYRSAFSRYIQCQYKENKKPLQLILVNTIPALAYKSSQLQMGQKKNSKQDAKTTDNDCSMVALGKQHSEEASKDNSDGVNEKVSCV

Assay [8] has the same target. The assay can be described thus: 5-hydroxytryptamine receptor 2A (HTR2A) small molecule agonists, cell-based qHTS assay (AID 1963587). Also: nearly all actives have a fitted effect of over 30% in size. The procedure, abridged: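 CHO cells stably expressing human HTR2A, plated 18 h, loaded with calcium dye 1 h at 37 C. Agonist mode: compounds added and intracellular calcium fluorescence recorded kinetically for 2 min at 1 sec intervals.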

Assay [9] concerns the target Muscarinic acetylcholine receptor M1 (Homo sapiens) (UniProt P11229). The assay can be described thus: Cholinergic receptor muscarinic 1 (CHRM1) small molecule antagonists, cell-based qHTS assay (AID 1963588). Also: nearly all actives have a fitted effect of over 40% in size. In a few lines:
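CHRM1-CHO calcium-flux assay, antagonist mode. Cells were seeded 18 h, dye-loaded 1 h at 37 C and given compound for 5 min at RT, then acetylcholine was added at 50nM. FDSS fluorescence was read 3 min; 15 concentrations, three runs.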

The target is the same in assay [10]. The assay can be described thus: Cholinergic receptor muscarinic 1 (CHRM1) small molecule agonists, cell-based qHTS assay (AID 1963589). Also: nearly all actives have a fitted effect of over 35% in size. In a few lines:
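Each compound was tested at 15 concentrations across three independent runs on dye-loaded CHO cells stably expressing human CHRM1, reading intracellular calcium fluorescence kinetically at 1 sec intervals.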

The target in assay [11] is Beta-2 adrenergic receptor (Homo sapiens) (UniProt P07550). The assay can be described thus: Adrenergic beta2 receptor (ADRB2) small molecule antagonists, cell-based qHTS assay (AID 1963592). Also: series mostly up to about 92 µM; nearly all actives have a fitted effect of over 50% in size. In a few lines: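 Cells (CHO, stable ADRB2 overexpression) incubated 18-20hr at 37C; compounds added from DMSO; agonist mix (1nM isoproterenol, 100uM IBMX, 25uM Ro-20-1724) added; 0.5hr RT; d2-cAMP and anti-cAMP-cryptate added; 1hr RT; 665/615 nm read.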
Sequence of Beta-2 adrenergic receptor (Homo sapiens) (P07550 whole entry, looked up): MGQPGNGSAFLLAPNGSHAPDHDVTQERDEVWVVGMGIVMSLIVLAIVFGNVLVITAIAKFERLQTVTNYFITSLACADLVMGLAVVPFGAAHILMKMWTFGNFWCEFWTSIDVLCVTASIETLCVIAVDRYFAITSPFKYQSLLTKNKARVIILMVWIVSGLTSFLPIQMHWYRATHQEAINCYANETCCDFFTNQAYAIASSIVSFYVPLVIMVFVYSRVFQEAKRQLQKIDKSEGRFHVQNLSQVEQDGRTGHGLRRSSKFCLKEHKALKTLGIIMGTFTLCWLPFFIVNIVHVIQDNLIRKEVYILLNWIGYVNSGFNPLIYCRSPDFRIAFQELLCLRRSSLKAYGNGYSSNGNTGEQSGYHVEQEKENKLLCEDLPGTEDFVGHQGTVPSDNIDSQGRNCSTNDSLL

The target of assay [12] is D(2) dopamine receptor (Homo sapiens) (UniProt P14416). The assay can be described thus: Dopamine D2 receptor (DRD2) small molecule agonists, cell-based qHTS assay (AID 1963594). Also: nearly all actives have a fitted effect of over 35% in size. The procedure, abridged: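 HEK293 cells stably expressing human DRD2, pre-treated with PDE inhibitor Ro20-1724 (0.1 mM final) and compound 10 min at room temperature, then stimulated with NKH477 (200nM […]) for 30 min. cAMP read by HTRF (665/620 nm).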
Sequence of D(2) dopamine receptor (Homo sapiens) (P14416 whole entry, looked up): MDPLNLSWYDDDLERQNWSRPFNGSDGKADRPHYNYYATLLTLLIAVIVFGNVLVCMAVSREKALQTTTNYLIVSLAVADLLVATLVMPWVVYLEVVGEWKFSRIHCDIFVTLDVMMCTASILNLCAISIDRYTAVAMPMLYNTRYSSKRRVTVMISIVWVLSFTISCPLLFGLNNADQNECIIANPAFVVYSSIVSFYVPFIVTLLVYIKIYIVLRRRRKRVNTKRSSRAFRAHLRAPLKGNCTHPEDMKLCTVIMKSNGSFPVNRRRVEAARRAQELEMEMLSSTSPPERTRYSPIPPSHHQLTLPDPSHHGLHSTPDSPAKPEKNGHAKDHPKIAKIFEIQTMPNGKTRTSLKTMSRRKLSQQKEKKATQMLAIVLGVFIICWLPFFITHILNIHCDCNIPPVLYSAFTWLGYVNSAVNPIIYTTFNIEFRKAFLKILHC

Assay [13] has the same target. The assay can be described thus: Dopamine D2 receptor (DRD2) small molecule antagonists, cell-based qHTS assay (AID 1963595; active = well fitted inhibition curve with a large enough effect in the signal ratio in the repeat runs, with a control signal flat; the % refers to the signal ratio). In a few lines:
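DRD2-HEK293; 0.1 mM Ro20-1724; cpd 10 min RT; NKH477 200 nM + quinpirole 12 nM, 30 min RT; HTRF cAMP (cAMP-d2/anti-cAMP cryptate), 665/620 nm ratio after 1 h.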

Assay [14] is described as follows: p53 small molecule agonists, cell-based qHTS assay with rat liver microsomes (AID 1963578). In a few lines:
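Each plate received p53RE-bla cells, then compound, then rat liver microsomes and NADPH (both 0.5 mg/mL final). Plates were held 16 h at 37 C, and beta-lactamase activity was detected with LiveBLAzer over 2 h.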

The nature of assay [15]: p53 small molecule agonists, cell-based qHTS assay with human liver microsomes: qHTS cell viability counter screen (AID 1963579). Also: nearly all actives have a fitted effect of over 45% in size. In a few lines:
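Tox21 library compounds, delivered from DMSO stocks, were tested on p53RE-bla cells together with 0.5 mg/mL human liver microsomes and 0.5 mg/mL NADPH (final) over 16 h at 37 C; CellTiter-Glo luminescence served as the cytotoxicity measure.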

Assay [16] can be described thus: p53 small molecule agonists, cell-based qHTS assay with rat liver microsomes: qHTS cell viability counter screen (AID 1963580). Also: nearly all actives have a fitted effect of over 45% in size. The procedure, abridged: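 Viability is assessed in parallel with the p53 reporter read: HCT-116 p53RE-bla cells receive compounds plus rat microsomes and NADPH (0.5 mg/mL final apiece), incubate 16 h at 37 C, and then CellTiter-Glo luminescence is recorded.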

Assay [17] in a line: p53 small molecule agonists, cell-based qHTS assay (AID 1963582; active = well fitted activation curve with a large enough effect in the signal ratio in the repeat runs, not every such curve was filed as active; the % refers to the signal ratio). In a few lines: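 Compounds are pin-transferred in DMSO onto p53RE-bla cells and incubated 16 h at 37 C. The B/G FRET beta-lactamase substrate is then applied for 2 h at RT and fluorescence recorded.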
Assay [18] in a line: cAMP Responsive Elements (CRE) small molecule agonists, cell-based qHTS assay (AID 1963590). The procedure, abridged: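 Cell line: CRE-bla HEK 293T; medium DMEM/10% dialyzed FBS/0.1 mM NEAA/1 mM pyruvate/25 mM HEPES; 3 h compound exposure; beta-lactamase FRET readout after 2 h substrate loading at RT.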
Assay [19] can be described thus: cAMP Responsive Elements (CRE) small molecule antagonists, cell-based qHTS assay (AID 1963591; active = well fitted inhibition curve with a large enough effect in the signal ratio in the repeat runs, not every such curve was filed as active; the % refers to the signal ratio). The procedure, abridged: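 Inhibition of NKH477-driven (0.25 uM final) CRE-beta-lactamase signal in HEK293T cells, 3 h compound exposure at 37 °C, detected by FRET substrate fluorescence.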
The target of assay [20] is Beta-2 adrenergic receptor (Homo sapiens) (UniProt P07550). The assay can be described thus: Adrenergic beta2 receptor (ADRB2) small molecule agonists, cell-based qHTS assay (AID 1963593).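 Also: CHO cells stably overexpressing human ADRB2.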 The procedure, abridged: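 CHO cells stably over-expressing ADRB2 were plated overnight at 37C, then dosed with compounds plus a stimulation mix containing 100uM IBMX and 25uM Ro-20-1724 for 0.5hr at room temperature. cAMP was measured by HTRF competition, 1hr.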

Sequence of Muscarinic acetylcholine receptor M1 (Homo sapiens) (P11229 whole entry, looked up): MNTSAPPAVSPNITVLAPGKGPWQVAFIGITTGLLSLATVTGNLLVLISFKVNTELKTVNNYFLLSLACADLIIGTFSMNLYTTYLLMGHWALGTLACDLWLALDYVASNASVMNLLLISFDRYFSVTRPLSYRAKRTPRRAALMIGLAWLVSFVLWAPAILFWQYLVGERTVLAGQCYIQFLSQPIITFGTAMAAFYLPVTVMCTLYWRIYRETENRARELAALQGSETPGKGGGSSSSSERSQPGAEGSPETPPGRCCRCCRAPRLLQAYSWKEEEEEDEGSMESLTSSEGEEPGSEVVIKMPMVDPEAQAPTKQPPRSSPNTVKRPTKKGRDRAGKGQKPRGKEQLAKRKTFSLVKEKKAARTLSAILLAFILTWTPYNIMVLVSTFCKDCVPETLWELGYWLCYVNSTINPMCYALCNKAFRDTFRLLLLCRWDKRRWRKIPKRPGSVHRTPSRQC
Sequence of KiSS-1 receptor (Homo sapiens) (Q969F8 whole entry, looked up): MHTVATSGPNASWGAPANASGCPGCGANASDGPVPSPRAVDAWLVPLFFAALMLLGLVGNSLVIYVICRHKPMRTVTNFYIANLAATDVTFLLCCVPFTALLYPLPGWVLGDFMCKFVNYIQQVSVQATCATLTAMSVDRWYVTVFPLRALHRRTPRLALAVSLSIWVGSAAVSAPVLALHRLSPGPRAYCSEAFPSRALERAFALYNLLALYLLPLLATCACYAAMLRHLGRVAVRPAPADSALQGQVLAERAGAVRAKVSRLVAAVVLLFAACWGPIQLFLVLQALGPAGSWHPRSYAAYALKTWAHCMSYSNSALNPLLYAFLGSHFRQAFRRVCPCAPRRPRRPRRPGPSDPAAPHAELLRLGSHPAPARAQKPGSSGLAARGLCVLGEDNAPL

As to `CCCC1C(CC)=CC(CC)=CN1c1ccccc1` (configuration not stated), in assay [1], the Potency is 61.1 µM (active). Also, the Potency entry in assay [2], in assay [3], in assay [4], in assay [5], in assay [6] and in [7] was “inactive” each time. The Potency entry in assay [8], in [9], in [10], in [11], in assay [12] and in assay [13] was “inactive” throughout.

On to `CC(=O)OCCC(C)CC(C)(C)C` (configuration not stated), for which the Potency result in [1], in assay [2], in [3], in assay [4], in assay [14] and in assay [15] was “inactive” throughout. Moreover, the Potency entry in assay [16], in [6], in assay [17], in assay [7], in assay [8] and in assay [10] was “inactive” throughout. Further, the Potency result in assay [18], in assay [19], in [12] and in assay [13] was “inactive” throughout.

Regarding `CCCCCCCCCCCCCCCCC(C(=O)O)C(O)(CC(=O)O)C(=O)O` (configuration not stated), the Potency entry in [1], in [2], in assay [3], in [4], in [14] and in assay [15] was “inactive” each time. Moreover, the Potency entry in assay [16], in assay [17], in assay [9], in assay [10], in assay [18] and in [20] was “inactive” throughout. In addition, the Potency result in assay [13] is “inactive”. Moreover, the Potency in assay [7] was 13 µM (active).

For `C#C[C@]1(OC(C)=O)CC[C@H]2[C@@H]3CCC4=C/C(=N/O)CC[C@@H]4[C@H]3CC[C@@]21CC`, the Potency entry in assay [1], in assay [2], in [3], in assay [4], in assay [14] and in assay [15] was “inactive” in each case. Also, the Potency entry in assay [16], in assay [6], in assay [7], in assay [8], in assay [10] and in [19] was “inactive” throughout. For the same molecule, the Potency entry in [12] and in assay [13] was “inactive” in each case.

`Nc1cccc2c(N)cccc12`: the Potency in assay [1] is 13.7 µM (active); in [6], 0.646 µM (active). Besides, the Potency entry in assay [2], in [3], in assay [4], in [5], in assay [8] and in assay [9] was “inactive” each time. Also, the Potency result in [10] and in [18] was “inactive” in each case.

`CCCCCC[C@@H](O)C/C=C\CCCCCCCC(=O)O`: the Potency result in assay [1], in assay [2], in assay [3], in [4], in assay [14] and in assay [15] was “inactive” throughout. Moreover, the Potency entry in assay [16], in assay [6], in assay [17], in assay [7], in assay [9] and in [10] was “inactive” throughout. The Potency entry in [19], in [11], in assay [20], in assay [12] and in assay [13] was “inactive” throughout.

On to `CNCc1ccc(NC(=O)c2c[nH]c3c2C(=O)CCC3)cc1`, for which the Potency entry in assay [1], in assay [2], in assay [3], in assay [4], in [14] and in [15] was “inactive” throughout. Besides, the Potency result in assay [16], in [17], in assay [7], in [10], in [18] and in [19] was “inactive” in each case. The Potency result in assay [11] and in [13] was “inactive” in each case.

Turning to `C=CC(=O)Nc1cc2c(Nc3ccc(F)c(Cl)c3)ncnc2cc1OCCCN1CCOCC1`, the Potency result in [1], in assay [2], in [3], in assay [4], in [14] and in assay [15] was “inactive” throughout. Besides, the Potency entry in [16], in [6], in [17], in [8], in assay [9] and in assay [10] was “inactive” in each case. In addition, the Potency entry in [11] and in assay [13] was “inactive” each time.
